A selection: hits, their analogues and other compounds. The true share with any hit is near 3.6%.
bCat KO growth = beta-catenin-lacking colon tumor cell growth suppression. HCT116 beta-catenin knockout viability, CellTiter-Glo, 60 h; active compounds read low. viability, % at 10 µM. 140,000 compounds, 1.5% hits;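 active = viability at or under a set limit, the compound median less 4 SD, cut at about 6% in these data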
PTEN del growth = growth suppressors of cells with PTEN tumor suppressor deletion | HCT116 PTEN-null viability, CellTiter-Glo, 60 h; active compounds read low | 140,000 compounds, 1.2% hits | AID 827 | viability, % at 10 µM;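 active = viability at or below a set limit, 4 SD under the median of all tested compounds, cut at about 3.7% in these data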;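 also: PTEN knockout HCT116 line with beta catenin targeted HCT116 as companion control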
WT yeast gro inh = growth inhibition of WT yeast, mitochondrial fusion screen. mitochondrial fusion phenotypic screen, WT strain. inhibition, % at 10 µM. 190,000 compounds, 2.1% hits. AID 1362; in the data active = inhibition above about 58%; tested in S. cerevisiae
DAT uptake mod = modulates human dopamine transporter uptake under cocaine. LLC-PK1 hDAT cells, [14C]-dopamine uptake with cocaine IC80; actives deviate in either direction. 110,000 compounds, 1.3% hits. Q01959. AID 449768. B-score at 10 µM;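 active = Z score or B-score, a plate-position-corrected score, falls beyond the plate's 99.7% confidence bounds, in either direction; inactive = both scores lie inside the 99.7% bounds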
Target sequence (Q01959 whole entry, looked up): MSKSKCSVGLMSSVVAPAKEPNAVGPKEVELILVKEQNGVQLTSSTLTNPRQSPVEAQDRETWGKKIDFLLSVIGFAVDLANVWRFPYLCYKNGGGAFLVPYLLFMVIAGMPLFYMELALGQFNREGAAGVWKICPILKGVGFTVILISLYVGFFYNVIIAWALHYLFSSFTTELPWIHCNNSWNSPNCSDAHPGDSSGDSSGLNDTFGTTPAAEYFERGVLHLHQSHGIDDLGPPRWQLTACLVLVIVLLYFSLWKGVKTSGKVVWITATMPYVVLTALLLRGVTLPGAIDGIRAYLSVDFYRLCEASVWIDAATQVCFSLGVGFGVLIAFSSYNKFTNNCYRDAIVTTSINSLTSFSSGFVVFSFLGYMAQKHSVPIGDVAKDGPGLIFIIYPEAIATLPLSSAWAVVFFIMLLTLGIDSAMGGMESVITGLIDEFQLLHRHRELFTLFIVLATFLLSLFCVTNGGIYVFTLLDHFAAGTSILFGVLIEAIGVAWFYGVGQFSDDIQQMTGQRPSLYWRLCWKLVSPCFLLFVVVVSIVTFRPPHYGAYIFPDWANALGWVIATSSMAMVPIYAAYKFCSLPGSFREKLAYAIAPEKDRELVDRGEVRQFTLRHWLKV
Large screens that a line does not name were inactive.

COC(=O)/C(=N\Nc1ccc(Cl)cc1)Sc1nnc(-c2ccc(OC)cc2)n1C	none (no result: DAT uptake mod)
COC(=O)c1ccc(NC(=O)CSc2nccn2CCc2ccccc2)cc1	none
Cc1ccc2nc(-c3ccc(NS(C)(=O)=O)cc3)cc(-c3ccccc3)c2c1	none
CN1N=C(C(=O)N2CCN(c3ccc([N+](=O)[O-])cc3)CC2)CCC1=O	none (no result: DAT uptake mod)
c1ccc(OCc2nn3c(-c4ccccn4)nnc3s2)cc1	DAT uptake mod -9.4
CC1CCN(c2ccccc2NC(=O)c2ccc(F)cc2)CC1	WT yeast gro inh 72 (no result: PTEN del growth)
CC(=O)N/C(=C\c1ccccc1)C(=O)OCC(=O)N(C)C1CCCCC1	none (no result: DAT uptake mod)
COc1ccc(/C=C/C(=O)OCC(=O)Nc2cc(C(F)(F)F)ccc2Cl)cc1	none (no result: DAT uptake mod)
CN(C)C(=O)c1c(C(F)(F)F)nn(C)c1Cl	none (no result: bCat KO growth, PTEN del growth, DAT uptake mod)
Nc1ccc(/C=C/C(=O)c2ccco2)cc1	none (no result: DAT uptake mod)
O=C(Nc1nccs1)c1cccc(N2C(=O)c3cccc4c([N+](=O)[O-])ccc(c34)C2=O)c1	bCat KO growth 1.7, PTEN del growth 1.5 (no result: DAT uptake mod)
COc1cccc(Nc2nnc(SCc3cc([N+](=O)[O-])cc4c3OCOC4)s2)c1	DAT uptake mod -3.36
FC(F)(F)c1nnc2c(Sc3ccccn3)nc3ccccc3n12	bCat KO growth 2.1, PTEN del growth 2.7
COc1ccc2oc(=O)c(/C(C)=N/Nc3ccccc3)cc2c1	none (no result: bCat KO growth, PTEN del growth, DAT uptake mod)
O=C(CSc1nnnn1-c1ccccc1)NCc1cccs1	WT yeast gro inh 74
Cc1ccc(NC(=O)C2(c3ccccc3)CC2(Cl)Cl)cc1C (centres undefined)	WT yeast gro inh 73 (no result: DAT uptake mod)
CCCC(=O)Nc1nc(C)c(-c2csc(Nc3ccccc3OC)n2)s1	none
CCCCn1c(-c2csc(CC)c2)n[nH]c1=S	WT yeast gro inh 67 (no result: DAT uptake mod)
Cc1ccc(S(=O)(=O)N(C)CC(=O)OCC(=O)NC(=O)Nc2ccc3c(c2)OCCO3)cc1	none (no result: DAT uptake mod)
COCCNC(=O)CC(NS(=O)(=O)c1ccc(C)cc1)c1ccco1 (centres undefined)	WT yeast gro inh 73.4
Cc1ccc(NC(=S)Nc2ccc(OC(F)F)c(Cl)c2)cc1Cl	WT yeast gro inh 73 (no result: DAT uptake mod)
N/C(Cc1ccc(Cl)cc1)=N\OC(=O)c1cccc2ccccc12	WT yeast gro inh 98
Cc1ccc2[nH]cc(C(=O)CCl)c2c1	bCat KO growth 2.8, PTEN del growth 2.3 (no result: DAT uptake mod)
O=C(Nc1ccccc1C(F)(F)F)N1CCN(c2ccccn2)CC1	none (no result: bCat KO growth, PTEN del growth, DAT uptake mod)
Cc1cc(C)n(-c2nc(C)nc3c2cnn3-c2ccccc2)n1	WT yeast gro inh 65 (no result: DAT uptake mod)
O=c1ccccn1Cc1c(Cl)cccc1Cl	WT yeast gro inh 73
CC(C)N1C/C(=C/c2ccsc2)C(=O)/C(=C/c2ccsc2)C1	bCat KO growth 2.6, PTEN del growth 1.5 (no result: DAT uptake mod)
COc1ccccc1/C=C1\CCCC2=C1Nc1nnnn1C2c1ccccc1OC (centres undefined)	bCat KO growth 4.0, PTEN del growth 1.7 (no result: DAT uptake mod)
COc1ccc(NCc2nnc(SCC(=O)Nc3nc(-c4ccccc4)cs3)n2-c2ccccc2)cc1	bCat KO growth 1.3, PTEN del growth 1.8 (no result: DAT uptake mod)
Cc1ccc(C)c2nc3sc(C(=O)O)cc3cc12	none (no result: bCat KO growth, PTEN del growth, DAT uptake mod)
Cc1nn(-c2ccccc2)c(C)c1C(=O)OC/C(O)=C(\C#N)c1nc2ccccc2[nH]1	DAT uptake mod -7.9
Cc1nc(N2CCN(S(=O)(=O)c3ccccc3C#N)CC2)c2c(-c3cccs3)csc2n1	none (no result: bCat KO growth, PTEN del growth, DAT uptake mod)
Cc1c2c(nc3ccccc13)CCC(C(C)(C)C)C2 (centres undefined)	WT yeast gro inh 68 (no result: bCat KO growth, PTEN del growth, DAT uptake mod)
CCOc1ccccc1-n1c(=O)c2ccccc2c2ccccc2c1=O	none (no result: DAT uptake mod)
CN(C)c1cc(N/N=C\c2ccccc2)nc(N(C)C)n1	WT yeast gro inh 58.7 (no result: bCat KO growth, PTEN del growth, DAT uptake mod)
FC(F)(F)c1nnc2c(Sc3ccccc3)nc3ccccc3n12	none
CCOc1cc(C=O)cc(Br)c1OCC(=O)NCCc1ccccc1	none (no result: bCat KO growth, PTEN del growth, DAT uptake mod)
COc1ccc(C2(CNC(=O)c3ccccc3[N+](=O)[O-])CCOCC2)cc1	none (no result: bCat KO growth, PTEN del growth, DAT uptake mod)
Cc1cccc(OCCn2c(NC(=O)c3ccco3)nc3ccccc32)c1	WT yeast gro inh 73
COc1ccc(C[C@H]2CN3C(=NC[C@@H]3Cc3ccc(O)cc3)N2C[C@H](C)NC(=O)c2ccc(C)c(Br)c2)cc1	none (no result: bCat KO growth, PTEN del growth, WT yeast gro inh)
CN(C)CC/C=C1\c2ccccc2Sc2ccc(Cl)cc21	WT yeast gro inh 87
CN1CCN(S(=O)(=O)c2ccc(Sc3nnnn3-c3ccccc3)c([N+](=O)[O-])c2)CC1	bCat KO growth 5.4, PTEN del growth 3.2 (no result: DAT uptake mod)
COCC(=O)Nc1nnc(-c2ccc(C(C)(C)C)cc2)s1	WT yeast gro inh 70 (no result: bCat KO growth, PTEN del growth, DAT uptake mod)
Cc1ccc(OC(=O)c2cccc(C(=O)Oc3ccc(C)cn3)n2)nc1	DAT uptake mod -8
CCOc1ccc(C(CC(=O)O)NC(=O)c2cccs2)cc1OC (centres undefined)	none (no result: bCat KO growth, PTEN del growth, DAT uptake mod)
NC(=O)NC1NC(=O)NC1=O (centres undefined)	none (no result: bCat KO growth, PTEN del growth, WT yeast gro inh)
COc1ccc(-n2c(Cc3cccn3C)nnc2SCC(=O)Nc2ccc(C)cc2)cc1	DAT uptake mod 2.35
CSc1sc(C(=O)O)c2c1C(=O)CC(C)(C)C2	none (no result: bCat KO growth, PTEN del growth, WT yeast gro inh)
Cc1ccccc1-n1c(SCC(N)=O)nc2sc(-c3ccccc3)cc2c1=O	DAT uptake mod 2.97
CSc1ccc(CN(C)CC(=O)Nc2ccc(C)cc2Br)cc1	WT yeast gro inh 62 (no result: DAT uptake mod)
O=C(Nc1nc2ccccc2n1CCOc1ccccc1)c1ccco1	DAT uptake mod 2.3
COC(=O)C1=C(C)NC(C)=C(C(=O)OC)C1c1ccc(OC(=O)c2oc3ccccc3c2C)c(OC)c1	none (no result: DAT uptake mod)
CC1(C)CC(=O)C2=C(C1)OC1=C(C(=O)CC(C)(C)C1)C2c1ccc(O)c([N+](=O)[O-])c1	none (no result: bCat KO growth, PTEN del growth, DAT uptake mod)
CS(=O)(=O)N1CCN(c2ccc([N+](=O)[O-])c(NCc3ccc(Cl)cc3)c2)CC1	bCat KO growth 2.2 (no result: DAT uptake mod)
COc1c(F)c(F)c(C(=O)Nc2ccc(NC(=O)Cc3ccccc3)cc2)c(F)c1F	none (no result: bCat KO growth, PTEN del growth, DAT uptake mod)
Cc1cccc(N(C)S(=O)(=O)c2cccc3nsnc23)c1	none
COc1cccc(Nc2nc(-c3sc(NC(=O)CC(C)C)nc3C)cs2)c1	none
Fc1ccc(Br)cc1C1C=C(c2ccc(Br)cc2)Nc2ncnn21 (centres undefined)	none
COc1cc(NS(=O)(=O)c2ccc(N/C=C(\C=O)c3nc4ccccc4o3)cc2)nc(OC)n1	none (no result: DAT uptake mod)
CCOc1ccc(OCC)c(NC(=O)C2CCN(S(=O)(=O)c3c(C)[nH]c(=O)[nH]c3=O)CC2)c1	none (no result: bCat KO growth, PTEN del growth, DAT uptake mod)
O=C(CNS(=O)(=O)c1ccccc1)NCC(=O)OCc1ccc(C(=O)c2ccccc2)cc1	none (no result: DAT uptake mod)
Nc1cc(C(=O)O)c(Oc2ccc(Cl)cc2Cl)cc1C(=O)O	none (no result: DAT uptake mod)
Clc1ccc(OCCn2cnc3ccccc32)c(Cl)c1	WT yeast gro inh 67.6
N#Cc1c(-c2ccc(F)cc2)ccnc1N1CCOCC1	none (no result: bCat KO growth, PTEN del growth, DAT uptake mod)
c1ccc(CSc2ncnc3c2cnn3Cc2ccccc2)cc1	WT yeast gro inh 67.5
CCC(c1nnnn1Cc1ccccc1)N(Cc1ccco1)Cc1cc2cc(OC)ccc2[nH]c1=O (centres undefined)	DAT uptake mod 3.4
Cc1nc2ccc(-c3ccccc3)cc2o1	DAT uptake mod 0.82
Cc1ccc(-c2nc3ccccc3s2)cc1NC(=S)NC(=O)/C=C/c1ccco1	none

Assay outcomes (PubChem)
